# Test results: PubChem BioAssay AID893 (National Center for Advancing Translational Sciences (NCATS), 2007)
# Screen size: about 75,000 compounds; about 5,700 (7.6%) were called active. Where a call stands in place of a potency, no number is given. Inconclusive results (about 7%) are left out. Calls follow the shape of the dose curve; as a rule, active = well fitted inhibition curve with a large enough effect; inconclusive = small, poorly fitted or top-dose-only effect; inactive = no such curve, though single readings can be large or run the other way. This excerpt belongs to a sample that is enriched for actives.
# Target: 3-hydroxyacyl-CoA dehydrogenase type-2 (Homo sapiens) (UniProt Q99714)
# Assay: qHTS Assay for Inhibitors of HSD17B4, hydroxysteroid (17-beta) dehydrogenase 4;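 also: the protocol describes HADH2 (HSD17B10) and not the HSD17B4 of the title; nearly all actives have a fitted effect of over 70% in size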
# Conditions: recombinant HSD17B10, NADH fluorescence kinetic; series mostly up to 57.1 µM
# Method in brief: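 Enzyme plus compound, 15 min room temperature; substrate mix added (NAD+ 1 mM, beta-hydroxybutyryl-CoA 90 uM final); plates read kinetically for NADH fluorescence. HADH2 was His-tagged, E. coli-derived, 20 nM.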
# Potency is read from the fitted curve at half-maximal effect.
SMILES,Potency,"activity change, negative = inhibition"
Cn1c(C(=O)N2CCC(C(N)=O)CC2)cc2c(=O)n(C)c3ccccc3c21,inactive,–
COc1ccccc1CNc1ccnc(-c2c(C)noc2C)n1,inactive,–
CC1CCCCN1CCCNC(=O)c1ccc(-n2c(=O)c(=O)[nH]c3ccccc32)cc1 (stereo not given),inactive,–
Cc1cc(C(=O)COC(=O)CCCN2C(=O)c3ccccc3C2=O)c(C)n1C,inactive,–
Cc1nc(Nc2ccc3c(c2)OCCO3)c2nnn(Cc3ccccc3Cl)c2n1,31.6 µM (active),–
COc1ccccc1-c1nnc(SCC(=O)Nc2cc(C)on2)o1,inactive,–
CCn1c(=N)c(S(=O)(=O)c2ccc(F)cc2)cc2c(=O)n3ccccc3nc21,inactive,–
C/C(O)=C\c1nc(=O)c2c(C)cc(C)nc2n1-c1ccccc1,inactive,–
CCOc1ccc(NC(=O)CSc2nc3c(c(=O)n2-c2ccccc2OC)SCC3)cc1,inactive,–
CCn1nnc(NC(=O)c2cc(Cl)c(OC)c(Cl)c2)n1,inactive,–
COC(=O)NC(c1ccccc1)[C@]1(C(C)=O)CCCC1=O (stereo not given in full),–,3.19% [at 11.4 µM] (inactive)
COc1cc(C2C(C(=O)c3ccc(C)o3)=C(O)C(=O)N2Cc2cccnc2)ccc1O (stereo not given),inactive,–
O=Cc1c(Cl)cccc1Cl,inactive,–
CCOC(=O)CSc1nccc(N(C)C)c1C#N,inactive,–
COc1ccccc1OCCNCC(O)COc1cccc2[nH]c3ccccc3c12 (stereo not given),inactive,–
O=c1cc(-c2ccccc2)[nH]c2nc(Cl)ccc12,7.94 µM (active),–
Cn1c(=O)c(CCc2ccccc2)nc2cnc(Nc3ccccc3)nc21,inactive,–
CCNC(=S)NCC,inactive,–
CC(=NCC1CCCO1)c1c(O)[nH]c(=O)[nH]c1=O (stereo not given),inactive,–
CCc1ccc(Nc2ncc3c(n2)CC(c2ccco2)CC3=O)cc1 (stereo not given),20 µM (active),–
CCOc1ccccc1C1C(C(=O)OC)=CN(C)C=C1C(=O)OC,25.1 µM (active),–
COc1ccc(-c2nnc(SCC(=O)c3cccs3)o2)c(OC)c1,inactive,–
COc1ccc(-c2nc(CS(=O)CC(=O)NCc3cccnc3)c(C)o2)cc1OC (stereo not given),25.1 µM (active),–
NC(=O)COc1ccc2c3c(c(=O)oc2c1)CCCCC3,25.1 µM (active),–

SMILES,Potency,"activity change, negative = inhibition"
Cc1nn2c3ccccc3nc2n(C)c1=O,inactive,–
O=C(c1cc(C(F)(F)F)cc(C(F)(F)F)c1)N1CCC2(CC1)CN(c1ccncc1)C2,inactive,–
NC[C@@H]1O[C@H](O[C@@H]2[C@H](O[C@@H]3O[C@H](CO)[C@@H](COC[C@H]4O[C@@H](CN)[C@@H](O)[C@@H](O)[C@@H]4N)[C@@H]3O)[C@@H](O)[C@@H](N)C[C@H]2N)[C@@H](N)[C@H](O)[C@@H]1O,inactive,–
CC(C)C1=CC2=CC[C@@H]3[C@](C)(CO)CCC[C@]3(C)C2CC1 (stereo not given in full),inactive,–
Cc1cc(NC(=O)c2cc(-c3cccs3)on2)nn1Cc1ccc(Cl)cc1,inactive,–
O=c1[nH]c(-c2ccccc2)c(-c2ccccc2)[nH]1,31.6 µM (active),–
CCOC(=O)N1CCN(Cc2nc3c(c(=O)n(C)c(=O)n3C)n2Cc2ccccc2)CC1,inactive,–
c1ccc(CCC2=NCCn3cccc32)cc1,inactive,–
Cn1c(N)c(C(=O)COC(=O)c2cc(C(F)(F)F)nc3c(C(F)(F)F)cccc23)c(=O)n(C)c1=O,inactive,–
O=c1c(-c2cccs2)nc2cnc(Oc3ccccc3)nc2n1-c1ccccc1,25.1 µM (active),–
O=C(NCc1ccccn1)c1cnc2sccn2c1=O,25.1 µM (active),–
COc1ccc(N(CC(=O)NC2CCCCCCC2)S(=O)(=O)c2c(C)nn(C)c2C)cc1,inactive,–
Cn1c(=O)n(C)c2cc(C(=O)Nc3ccc4c(c3)OCO4)ccc21,inactive,–
CCOC(=O)N1CCN(C(=O)CNC(=O)Cc2ccc(Cl)cc2)CC1,inactive,–
CO[C@H]1COC(=O)[C@@H](OCc2ccccc2)/C=C\[C@H](C)[C@@H](OC)COC(=O)[C@H](OCc2ccccc2)/C=C\[C@@H]1C,–,-0.999% [at 11.4 µM] (inactive)
O=C(O)c1ccc(C(=O)O)c2c(C(=O)O)ccc(C(=O)O)c12,–,-1.54% [at 11.4 µM] (inactive)
COC(=O)c1cnn2c(C(F)(F)F)cc(-c3ccco3)nc12,25.1 µM (active),–
CN(Cc1ccccc1)c1nc2c(c(=O)[nH]c(=O)n2C)n1CCSc1nc2ccccc2[nH]1,inactive,–
CCc1ccc(N2CC(C(=O)NC3=NCCS3)CC2=O)cc1 (stereo not given),inactive,–
CCOC(=O)N1CCN(C(=O)C2CC(c3ccc(F)cc3)=NO2)CC1 (stereo not given),inactive,–
CNC(=O)c1ccc2nc(NC(C)=O)sc2c1,inactive,–
COC(=O)C1=CN(C)C=C(C(=O)OC)C1c1ccc(Cl)cc1Cl,31.6 µM (active),–
CO/N=C(\C(=O)N[C@@H]1C(=O)N2C(C(=O)O)=C(COC(C)=O)CS[C@H]12)c1csc(N)n1 (stereo in doubt),inactive,–
CCCn1c(SCC(=O)N2CCc3ccccc32)nnc1-c1ccncc1,inactive,–

SMILES,Potency,"activity change, negative = inhibition"
O=c1cccc(-c2ccc(Br)cc2)o1,inactive,–
CC(C)(C)c1csc(NC2=NS(=O)(=O)c3ccccc32)n1,inactive,–
CCS(=O)(=O)N(C)[C@@H]1c2cc(C#N)ccc2OC(C)(C)[C@H]1O,inactive,–
CCCC[C@@H]1C[C@H]1C(NC(=O)c1ccco1)c1ccc(C(=O)OC)cc1 (stereo not given in full),inactive,–
O=C(c1cc(-c2cccs2)on1)N1CCCCC1,inactive,–
COc1cccc([C@H]2Oc3ccc(OC)cc3/C(=N\OCC[C@@H]3C=C[C@H](OC(C)=O)[C@H](COC(C)=O)O3)[C@@H]2O)c1,–,-5.53% [at 11.4 µM] (inactive)
O=C1CCCN1CCCNc1ncnc2c1[nH]c1ccccc12,31.6 µM (active),–
CCOC(=O)c1cccc(NC(=O)CN(c2ccc(C)cc2)S(=O)(=O)c2c(C)noc2C)c1,inactive,–
CC[C@]1(C)CC(=O)NC1=O,inactive,–
CC(=O)OCC(=O)[C@@]1(O)CCC2C3CCC4=CC(=O)CC[C@]4(C)C3C(=O)C[C@]21C (stereo not given in full),inactive,–
CN(C)/C=N/c1cc(=O)n(C)c(=O)n1CC1CC1,inactive,–
COC(=O)[C@H](C)[C@H]1C[C@]1(C)[C@H](NC(=O)OCc1ccccc1)c1ccccc1,inactive,–
CC1(C)CC(=O)C(C=NCCC2=CCCCC2)=C(O)C1,31.6 µM (active),–
CC(C)NC(=O)N1CCCC2(CCN(C(=O)c3cccn3C)CC2)C1,inactive,–
CC(=O)C1C(c2ccc(Cl)cc2)NC(=O)NC1(O)C(F)(F)F (stereo not given),inactive,–
CCOc1ccc(C2C(C(=O)NC)=C(C)Nc3nc4ccccc4n32)cc1OC (stereo not given),inactive,–
CCCCC(CC)CN (stereo not given),inactive,–
COc1c(C(=O)N2CCCC2)ccc2ccccc12,inactive,–
CC(C)c1ccc(OCC(O)Cn2cnc3ccccc32)cc1 (stereo not given),inactive,–
Cc1ccc2cccc(O)c2[n+]1[O-],inactive,–
COc1ccccc1-c1nc(N2CCN(C)CC2)c2ccccc2n1,inactive,–
CCOC(=O)N1CCN(C(=O)CSc2ccc(Cl)cc2)CC1,inactive,–
